Compounds with a hit are over-represented: about 3.4% of the library has one in this group of screens.
GLS inh = glutaminase GLS (human) inhibition. O94925. actives 0.21% (n = 410,000). AID 624170. Potency, µM (top dose mostly 45.5 µM), hits mostly inhibitors. GLS enzymatic activity, qHTS titration
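hKGA; 45 mM KH2PO4 pH 8.2 + 0.02% Tween-20; cpd via pin tool; 1 mM Gln soln; GluOx/HRP/Amplex Red; RT 30 min; fluor. t0 & final.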
VDR inhibitor = blocks the human vitamin D receptor | P11473 | VDR-SRC2-3 peptide fluorescence polarization, 2 h | Potency, µM, usual class: inhibitors | actives 0.93% (n = 400,000) | AID 504847
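Signal is fluorescence polarization, reporting how far test compounds block the interaction of VDR with the SRC2-3 coregulator peptide after a 2 h room-temperature incubation.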
PKM2 activator = increases activity of human pyruvate kinase M2. P14618. purified PKM2, Kinase-Glo ATP luminescence, activation; response scale: 0% is enzyme alone, no compound. Potency, µM (top dose mostly 57.5 µM), hits mostly activators. actives 0.34% (n = 260,000). AID 1631; also: nearly all actives have a fitted effect of over 55% in size
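Kinase-Glo luminescence reports ATP generated from ADP (0.1 mM) and PEP (0.5 mM) by purified hPK-M2 after 1 h at room temperature, pH 7.2 imidazole buffer; intermediate enzyme activity allows detecting inhibitors and activators.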
Mito fusion act = inhibitors of mitochondrial division or activators of mitochondrial fusion; S. cerevisiae fusion-defective mutant growth rescue, CellTiterGlo 48 h; Potency, µM (series often up to 46.1 µM), hits mostly activators; actives 0.23% (n = 320,000); AID 485298; also: nearly all actives have a fitted effect of over 45% in size
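S. cerevisiae fusion-defective temperature-sensitive mutants (e.g. fzo1-1, mgm1-5) grown 48 h at 37C in YPEG (ethanol/glycerol non-fermentable) medium with 23 nl compound per well; growth rescue read as CellTiterGlo luminescence.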
PLK1 PBD inh = PLK1 (human) polo-box domain binding inhibition | Potency, µM, actives largely listed as inhibitors | actives 2.8% (n = 360,000) | AID 720504 | Plk1 PBD binding of FITC phosphopeptide, fluorescence polarization | P53350; also: series mostly up to about 57 µM; nearly all actives have a fitted effect of over 65% in size
KAT2A inh = blocks human GCN5L2 histone acetyltransferase. GCN5L2 HAT assay, ThioGlo1 CoA-SH fluorescence. Q92830. actives 0.21% (n = 390,000). Potency, µM (top dose mostly 58.9 µM), hits mostly inhibitors
Target sequence (Q92830 whole entry, looked up): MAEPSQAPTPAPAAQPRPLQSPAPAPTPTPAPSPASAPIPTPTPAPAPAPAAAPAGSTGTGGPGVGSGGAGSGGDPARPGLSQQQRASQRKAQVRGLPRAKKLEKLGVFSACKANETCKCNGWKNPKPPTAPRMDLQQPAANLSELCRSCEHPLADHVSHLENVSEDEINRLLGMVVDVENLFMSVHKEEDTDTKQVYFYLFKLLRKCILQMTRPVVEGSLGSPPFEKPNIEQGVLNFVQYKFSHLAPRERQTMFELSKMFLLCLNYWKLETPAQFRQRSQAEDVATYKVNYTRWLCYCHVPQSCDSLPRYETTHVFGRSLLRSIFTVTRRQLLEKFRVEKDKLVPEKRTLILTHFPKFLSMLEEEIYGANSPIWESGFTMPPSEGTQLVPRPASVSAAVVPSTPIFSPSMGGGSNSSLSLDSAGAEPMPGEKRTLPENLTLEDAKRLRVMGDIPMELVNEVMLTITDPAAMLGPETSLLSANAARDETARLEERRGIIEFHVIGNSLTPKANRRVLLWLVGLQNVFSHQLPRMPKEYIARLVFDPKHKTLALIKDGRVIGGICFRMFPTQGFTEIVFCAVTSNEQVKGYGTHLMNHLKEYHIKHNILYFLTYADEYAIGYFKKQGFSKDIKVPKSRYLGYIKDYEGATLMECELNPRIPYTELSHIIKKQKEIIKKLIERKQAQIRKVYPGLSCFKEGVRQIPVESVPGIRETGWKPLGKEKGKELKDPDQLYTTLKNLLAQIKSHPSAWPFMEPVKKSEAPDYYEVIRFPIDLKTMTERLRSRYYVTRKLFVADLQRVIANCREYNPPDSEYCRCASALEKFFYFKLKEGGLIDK
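Fluorescence readout, Ex340nm/Em540nm: ThioGlo1 (50uM final) reacts with free CoA thiol released as 20nM GCN5L2 acetylates H3(1-25) peptide (75uM) using acetyl-CoA (70uM). Compound and enzyme sat 15 min beforehand; 20 min room-temperature reaction.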
TbPYK inh = confirmation of Trypanosoma brucei pyruvate kinase inhibitors. recombinant TbPYK, Kinase-Glo ATP luminescence. Potency, µM (top dose mostly 76.9 µM), most hits filed as inhibitors. actives 67% (n = 890). shares compounds with PLK1 PBD inh; also: nearly all actives have a fitted effect of over 70% in size
TbPYK orthogonal = TbPYK inhibition, orthogonal confirmation; Potency, µM (titrated, usually from 76.9 µM), actives largely listed as inhibitors; shares compounds with PLK1 PBD inh; recombinant TbPYK, ADP-Glo luminescence, 60 min; AID 720584; actives 62% (n = 890); also: nearly all actives have a fitted effect of over 75% in size
Numbers stand for hits; i = inactive; ? = inconclusive; nt = not tested or not shown; [ ] = dose if it differs, or a comment. Calls follow the shape of the dose curve; as a rule, active = well fitted curve in the direction sought with a large enough effect; inconclusive = small, poorly fitted or top-dose-only effect, or another doubt; inactive = no such curve, though single readings can be large; an effect the other way counts as inactive or inconclusive.

SMILES	GLS inh	VDR inhibitor	PKM2 activator	Mito fusion act	PLK1 PBD inh	KAT2A inh	TbPYK inh	TbPYK orthogonal
O=C(N/N=C/c1cccnc1)C12CC3CC(CC(C3)C1)C2	i	i	i	i	i	i	nt	nt
CCCC(C)c1nnc(NC(=O)c2cc(C(=O)OC)cc([N+](=O)[O-])c2)s1 (stereo not given)	i	50.1µM	i	i	5.97µM	i	3.55µM	14.1µM
CC1CC[C@]2(CO)CC[C@]3(C)C(=CCC4[C@@]5(C)CCC(O)C(C)(C)C5CC[C@@]43C)C2C1C (stereo not given in full)	nt	i	nt	nt	nt	i	nt	nt
Cc1cc2oc(=O)cc(-c3ccccc3)c2c(C)c1-c1cccc(N)c1	nt	i	nt	nt	nt	i	nt	nt
Cc1ccc(N2C(=O)N(CC(=O)Nc3ccc([N+](=O)[O-])cc3)C(=O)C2C)cc1 (stereo not given)	i	i	i	i	i	i	nt	nt
Cc1cc(-n2c(=O)[nH]c(=O)n(C)c2=O)ccc1Oc1ccc(S(=O)(=O)C(F)(F)F)cc1	i	nt	nt	nt	nt	nt	nt	nt
Clc1ccc2nc(-c3ccco3)c(Cc3ccccc3)n2c1	i	nt	nt	nt	?	nt	?	35µM
CCOC(=O)CCc1c(C)nc(SCC(=O)O)c(C#N)c1C	i	?	i	i	i	i	2.2µM	7.1µM
Cc1cc(C)cc(NC(=O)[C@H](NC(=O)[C@@H]2Cc3ccccc3CN2)c2ccccc2)c1	i	i	nt	i	i	i	nt	nt
CCOc1cc(/C=C2/C(=O)NN(c3cccc(Cl)c3)C2=O)ccc1O	i	?	i[11.5 µM]	i	?	i	nt	nt
CCCC(=O)N(c1ccc2oc3c(c2c1)CCCC3)S(=O)(=O)c1cc(C)ccc1C	i	i	nt	nt	nt	i	nt	nt
O=C(Cc1sc(-c2ccccc2)nc1-c1ccccc1)Nc1ccc(Cl)cc1	i	i	i	i	i	i	nt	nt
CCOC1=CC2=C(C(=O)C(Cl)=CC2=O)[C@@H]2CN(S(=O)(=O)c3ccc(C)cc3)[C@@H](c3ccccc3)[C@H]12	?	nt	nt	nt	6.7µM	nt	1.4µM	2µM
CC(=O)c1cccc(OCC(O)CNCC2COc3ccccc3O2)c1 (stereo not given)	i	i	nt	nt	i	?	nt	nt
Cc1ccc2c(c1)N(C(=O)N1CCC(C(=O)NCc3cccc(Br)c3)CC1)CCO2	i	i	nt	nt	nt	i	nt	nt
N#Cc1ccc(N=c2ssnc2Cl)cc1	?	14.1µM	i	i	1.34µM	10µM	7.08µM	7.94µM
Cc1ccc(-n2c(N)c(C(=O)N3CCN(C)CC3)sc2=S)cc1	i	25µM	i	i	3µM	i	0.63µM	4.5µM
Cc1ccc(CNC(=O)c2cc3c(s2)-c2ccccc2SC3)cc1	i	i	nt	nt	nt	i	nt	nt
COC(=O)c1ccc2nc(-c3ccco3)c(Cc3ccccc3)n2c1	i	nt	nt	nt	?	nt	13µM	14µM
CS(=O)(=O)c1ccc(CNC(=O)[C@@H]2C[C@H]2[C@@H](NP(=O)(c2ccccc2)c2ccccc2)c2ccccc2)cc1	nt	nt	i	nt	nt	nt	nt	nt
Cc1ccc(S(=O)(=O)NNC(=O)c2cccs2)c(C)c1	i	i	i	i	i	i	nt	nt
CCOc1ccccc1C(=O)N(Cc1ccco1)C1CCS(=O)(=O)C1 (stereo not given)	i	i	i	i	i	i	nt	nt
O=C(Cc1ccccc1)c1ccc(O)cc1O	i	i	nt	nt	i	nt	nt	nt
CCN(CC(=O)NCc1cccs1)C(=O)c1ccc(N(C)S(=O)(=O)c2ccc(C)cc2)cc1	i	i	nt	nt	i	nt	nt	nt
CCOC(=O)c1ccc(N=c2ssnc2Cl)cc1	12.6µM	15.8µM	i	i	2.12µM	12.6µM	15.8µM	15.8µM
SMILES	GLS inh	VDR inhibitor	PKM2 activator	Mito fusion act	PLK1 PBD inh	KAT2A inh	TbPYK inh	TbPYK orthogonal
CSC1CCCCC1(O)CSc1nc2c(cc1C#N)CCCC2 (stereo not given)	i	i	i	i	26.7µM	i	7.94µM	8.91µM
O=C1C(=Cc2ccccc2O)SC(=S)N1CCCN1CCOCC1	i	nt	nt	nt	2.7µM	nt	4µM	3.2µM
CSc1ccc(CNC(=O)Cn2ccc3cc(S(=O)(=O)N4CCCC4)ccc32)cc1	i	i	nt	nt	nt	i	nt	nt
CCOc1ccc(N(C)c2ccc(/C=C3/SC(=S)NC3=O)cc2)cc1	i	i	i[11.5 µM]	i	i	i	nt	nt
CC(C)(C)C1=Nn2c(nnc2-c2n[nH]c3c2CCC3)SC1	i	?	i	i	24µM	i	10µM	10µM
Oc1ccc(N2CCN(c3nc(-c4cccs4)nc4ccccc34)CC2)cc1	?	i	i	i	i	i	?	35µM
COc1ccc(C2=CN(Cc3ccccc3)CCC2=O)cc1	i	i	nt	nt	i	i	nt	nt
O=C1N/C(=C/c2ccc(N3CCOCC3)o2)C(=O)N1c1ccccc1	i	45µM	?	i	i	i	?	16µM
Cn1c(=S)[nH]c2scc(-c3cccs3)c2c1=O	i	i	i	i	?	i	11.2µM	14.1µM
COc1ccc(Cl)cc1Cn1c(C)c(C(=O)NCc2cccc([N+](=O)[O-])c2)sc1=O	i	nt	nt	nt	i	nt	nt	nt
CC1(C)CC(=O)C2=C(C1)NC(Nc1nc3ccccc3o1)=NC2c1cccc(F)c1 (stereo not given)	nt	i	nt	nt	nt	nt	nt	nt
Oc1ccc(N2CCN(C(c3cccs3)c3nnnn3CCc3ccccc3)CC2)cc1 (stereo not given)	i	i	i	i	i	i	4.5µM	22µM
COc1ccccc1CN1CC(=O)N2CSC[C@H]2C1=O	i	i	nt	i	i	i	nt	nt
CCOc1ccc(S(=O)(=O)N2CCC(C(=O)Nc3ccc(C)c(S(=O)(=O)N4CCOCC4)c3)CC2)cc1	i	i	nt	nt	i	nt	nt	nt
Nc1nc2ccc([N+](=O)[O-])c(N)c2s1	i	i	i	i	11µM	i	?	32µM
O=C(c1c[nH]c(C(=O)C(Cl)(Cl)Cl)c1)c1ccccc1F	i	i	nt	i	i	i	nt	nt
Cc1ccc(N(CC(=O)N2CCN(Cc3ccccc3)CC2)S(C)(=O)=O)cc1C	i	i	i[11.5 µM]	i	i	i	nt	nt
Cc1ccc(SCC(=O)NNC(=O)CNC(=O)c2ccccc2F)cc1	i	i	nt	nt	i	i	nt	nt
COC(=O)c1ccc2nc(-c3ccco3)c(Cc3cccc(Cl)c3)n2c1	i	nt	nt	nt	i	nt	nt	nt
COc1ccc(S(=O)NC2CCCCC2)c(OC)c1C (stereo not given)	i	i	i	i	i	i	22µM	20µM
Cc1ccc(S(=O)(=O)C=CS(=O)(=O)c2ccc(C)cc2)cc1	i	nt	nt	nt	2.7µM	nt	i	?

Compound activity from PubChem BioAssay.
